Records with an inconclusive call do not appear. Active and inactive are the calls of the source. How the source made its calls, unless noted: active means hit-call score of the fitted dose curve at least 0.9, where 1 is the maximum; inactive means score below 0.9.
How the values were obtained:
[1] = biological target: human Retinoid X Receptor beta (RXRb), RXRB (gene 6257) (UniProt P28702); assay: ATG_RXRb_TRANS: Attagene TRANS-FACTORIAL HepG2 Assay for human Retinoid X Receptor beta (RXRb) (AID 2283013; active means hit-call score of the fitted dose curve at least 0.9, where 1 is the maximum)
Summary of the method: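 Readout is reporter transcript induction after 24 h dosing. It is measured by RT-PCR of total RNA followed by fluorescent capillary electrophoresis. HepG2 liver cells carry transfected multiple reporter units driven by an exogenous RXRb-Gal4 fusion; activity is relative to DMSO.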

[2] = biological target: Retinoic acid receptor RXR-alpha (Homo sapiens) (UniProt P19793); assay: ATG_RXRa_TRANS: Attagene TRANS-FACTORIAL HepG2 Assay for human Retinoid X Receptor alpha (RXRa) (AID 2283012; active means hit-call score of the fitted dose curve at least 0.9, where 1 is the maximum)
Summary of the method: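 TRANS format reporting activity of exogenous RXRa-Gal4 chimera in transiently transfected HepG2, 24 h exposure. Reporter transcripts quantified by RT-PCR with capillary electrophoresis, with gain of signal scored relative to DMSO.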

[3] = read-out: E-selectin (Homo sapiens) (UniProt P16581); assay: BSK_3C_Eselectin: BioMAP Diversity Plus: 3C Assay for Eselectin Biomarker Activity (AID 2283015); details: primary human endothelial cells (HUVEC); actives raise or lower the signal;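 on outcome: cell surface E-selectin protein quantified by ELISA 24 h after dosing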
Summary of the method: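 ELISA read-out of E-selectin on endothelial monolayers after 24 h chemical treatment. Human umbilical vein primary cells served as the system, with DMSO defining baseline activity for bidirectional fitting.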

[4] = read-out: Interleukin-1 alpha (IL1a), IL1A (gene 3552); assay: BSK_BE3C_IL1a: BioMAP Diversity Plus: BE3C Assay for Interleukin-1 alpha (IL1a) Biomarker Activity (AID 2283016); details: primary human bronchial epithelial cells; actives raise or lower the signal
Summary of the method: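 IL-1a measured by ELISA after 24 h treatment of human primary bronchial epithelial cells, with gain or loss of signal fitted versus DMSO. Parallel cultures stained with SRB gauge overt cytotoxicity.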

[5] = read-out: Monocyte Chemoattractant Protein-1 (MCP1), CCL2 (gene 6347); assay: BSK_3C_MCP1: BioMAP Diversity Plus: 3C Assay for Monocyte Chemoattractant Protein-1 (MCP1) Biomarker Activity (AID 2283017); details: primary human endothelial cells (HUVEC); actives raise or lower the signal
Summary of the method: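 ELISA read-out of MCP-1 from human umbilical vein endothelial cell cultures harvested 24 h post-dosing. Gain or loss of signal was fitted relative to DMSO.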

[6] = read-out: Human Leukocyte Antigen - DR isotype (HLADR), HLA-DRA (gene 3122); assay: BSK_3C_HLADR: BioMAP Diversity Plus: 3C Assay for Human Leukocyte Antigen - DR isotype (HLADR) Biomarker Activity (AID 2283019); details: primary human endothelial cells (HUVEC); actives raise or lower the signal;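 on outcome: ELISA of cell-surface HLA-DR on HUVEC 24 h after dosing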
Summary of the method: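 ELISA readout of surface HLA-DR on human umbilical vein endothelium, taken 24 h after chemical treatment. Gain- and loss-of-signal were both fitted relative to DMSO.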

[7] = read-out: Interleukin-8 (IL8), CXCL8 (gene 3576); assay: BSK_3C_IL8: BioMAP Diversity Plus: 3C Assay for Interleukin-8 (IL8) Biomarker Activity (AID 2283020); details: primary human endothelial cells (HUVEC); actives raise or lower the signal
Summary of the method: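 IL-8 was measured by ELISA in HUVEC cultures 24 h after chemical dosing, with gain or loss of signal fitted relative to DMSO. Parallel SRB total-protein staining tracked overt cytotoxicity.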

[8] = read-out: Monokine induced gamma interferon (MIG), CXCL9 (gene 4283); assay: BSK_3C_MIG: BioMAP Diversity Plus: 3C Assay for Monokine induced gamma interferon (MIG) Biomarker Activity (AID 2283021); details: primary human endothelial cells (HUVEC); actives raise or lower the signal;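 on AC50: MIG protein level measured by immunoassay in the treated endothelial cultures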
Summary of the method: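 ELISA measurement of MIG in human umbilical vein endothelial cells 24 h after treatment. Cytotoxicity tracked by SRB staining in parallel cultures; gain or loss of signal fitted relative to DMSO.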

[9] = biological target: human Thyroid Receptor alpha (THRa1), THRA (gene 7067) (UniProt P10827); assay: ATG_THRa1_TRANS: Attagene TRANS-FACTORIAL HepG2 Assay for human Thyroid Receptor alpha (THRa1) (AID 2283014; active means hit-call score of the fitted dose curve at least 0.9, where 1 is the maximum)
Summary of the method: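 Reporter transcript induction, read by capillary electrophoresis of 6-FAM-labelled RT-PCR products, reflects activity of a transfected THRa1-Gal4 fusion in HepG2 liver cells. Cells were dosed for 24 h; activity was fitted in the positive direction against DMSO.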

Sequence of human Retinoid X Receptor beta (RXRb), RXRB (gene 6257) (P28702 whole entry, looked up, the tested form may be a part): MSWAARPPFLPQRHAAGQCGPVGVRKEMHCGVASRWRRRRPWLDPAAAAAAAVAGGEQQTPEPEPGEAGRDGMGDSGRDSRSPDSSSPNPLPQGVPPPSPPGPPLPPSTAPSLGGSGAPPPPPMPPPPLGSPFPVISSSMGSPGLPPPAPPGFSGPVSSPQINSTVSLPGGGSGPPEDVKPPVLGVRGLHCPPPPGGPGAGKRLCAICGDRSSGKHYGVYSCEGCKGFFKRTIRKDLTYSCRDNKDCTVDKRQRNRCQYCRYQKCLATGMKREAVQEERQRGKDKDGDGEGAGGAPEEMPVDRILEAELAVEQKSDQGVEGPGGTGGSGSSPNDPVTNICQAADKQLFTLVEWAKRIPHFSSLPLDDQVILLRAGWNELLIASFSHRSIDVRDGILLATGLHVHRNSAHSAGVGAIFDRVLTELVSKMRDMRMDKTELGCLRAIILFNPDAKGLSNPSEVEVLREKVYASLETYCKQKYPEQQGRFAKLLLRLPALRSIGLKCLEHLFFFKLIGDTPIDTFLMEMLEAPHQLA
Sequence of human Thyroid Receptor alpha (THRa1), THRA (gene 7067) (P10827 whole entry, looked up, the tested form may be a part): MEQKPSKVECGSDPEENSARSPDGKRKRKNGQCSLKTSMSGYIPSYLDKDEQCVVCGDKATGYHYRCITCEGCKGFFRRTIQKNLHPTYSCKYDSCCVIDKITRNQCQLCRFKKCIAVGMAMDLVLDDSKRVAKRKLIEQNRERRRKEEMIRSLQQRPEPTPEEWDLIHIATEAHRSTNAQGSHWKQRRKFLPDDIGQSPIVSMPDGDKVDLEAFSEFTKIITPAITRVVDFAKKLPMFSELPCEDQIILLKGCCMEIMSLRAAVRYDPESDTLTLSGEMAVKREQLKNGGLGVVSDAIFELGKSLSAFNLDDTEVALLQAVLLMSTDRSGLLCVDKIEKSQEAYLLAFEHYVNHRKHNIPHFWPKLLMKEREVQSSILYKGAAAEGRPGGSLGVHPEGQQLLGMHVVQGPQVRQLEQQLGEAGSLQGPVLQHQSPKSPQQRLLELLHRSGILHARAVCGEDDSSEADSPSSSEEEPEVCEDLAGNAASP
Sequence of E-selectin (Homo sapiens) (P16581 whole entry, looked up): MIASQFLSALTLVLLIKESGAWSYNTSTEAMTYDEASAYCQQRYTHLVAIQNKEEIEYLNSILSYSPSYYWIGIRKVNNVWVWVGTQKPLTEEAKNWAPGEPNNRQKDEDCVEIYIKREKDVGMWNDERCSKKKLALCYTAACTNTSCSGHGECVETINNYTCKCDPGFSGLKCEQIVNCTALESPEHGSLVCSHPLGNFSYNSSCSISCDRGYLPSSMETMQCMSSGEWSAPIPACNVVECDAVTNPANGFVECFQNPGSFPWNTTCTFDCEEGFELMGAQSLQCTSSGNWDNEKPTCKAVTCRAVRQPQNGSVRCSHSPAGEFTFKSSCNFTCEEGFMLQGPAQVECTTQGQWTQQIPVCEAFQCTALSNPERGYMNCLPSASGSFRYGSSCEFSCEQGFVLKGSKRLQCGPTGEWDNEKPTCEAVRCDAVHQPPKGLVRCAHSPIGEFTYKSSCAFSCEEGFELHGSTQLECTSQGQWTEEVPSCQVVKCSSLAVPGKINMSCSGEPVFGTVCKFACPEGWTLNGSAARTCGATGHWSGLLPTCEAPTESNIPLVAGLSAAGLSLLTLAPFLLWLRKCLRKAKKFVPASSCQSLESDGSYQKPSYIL
Sequence of Retinoic acid receptor RXR-alpha (Homo sapiens) (P19793 whole entry, looked up, the tested form may be a part): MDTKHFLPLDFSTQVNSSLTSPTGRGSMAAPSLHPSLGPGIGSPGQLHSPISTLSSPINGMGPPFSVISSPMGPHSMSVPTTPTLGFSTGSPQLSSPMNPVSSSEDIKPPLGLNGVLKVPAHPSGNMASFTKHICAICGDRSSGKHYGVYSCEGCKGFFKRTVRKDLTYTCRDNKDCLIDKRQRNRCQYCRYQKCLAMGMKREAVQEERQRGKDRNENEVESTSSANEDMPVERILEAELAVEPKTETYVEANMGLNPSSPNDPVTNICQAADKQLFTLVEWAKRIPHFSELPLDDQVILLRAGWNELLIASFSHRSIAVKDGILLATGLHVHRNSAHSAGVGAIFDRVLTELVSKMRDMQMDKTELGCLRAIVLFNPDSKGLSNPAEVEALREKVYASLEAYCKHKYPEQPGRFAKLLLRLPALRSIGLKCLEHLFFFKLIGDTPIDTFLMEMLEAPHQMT

Q: How did the outcome [1] turn out when `Cc1cnc(NC(=O)C2=C(O)c3ccccc3S(=O)(=O)N2C)s1` was run?
A: inactive

Q: For `O=C(Cl)c1cc(C(=O)Cl)cc(C(=O)Cl)c1`, which outcome [2] is on record?
A: inactive

Q: And the AC50 [3]?
A: 15.1 µM (active)

Q: What about the AC50 [4] of the same molecule?
A: 29.5 µM (active)

Q: What about the AC50 [5] of the same molecule?
A: 11.6 µM (active)

Q: And the AC50 [6]?
A: 10.5 µM (active)

Q: What about the AC50 [7] of the same molecule?
A: 9.93 µM (active)

Q: And the AC50 [8]?
A: 29.3 µM (active)

Q: How did the outcome [1] turn out when `C1=Cc2ccccc2C1` was run?
A: inactive

Q: How did the outcome [1] turn out when `CCCOC(=O)CCCCC(=O)OCCC` was run?
A: inactive

Q: With `O=C1CCCCCCCCCCCCCCCO1` as the molecule, how does the AC50 [1] read?
A: 70.4 µM (active)

Q: With `COC(=O)c1ccccc1OC` as the molecule, how does the outcome [1] read?
A: inactive

Q: `c1ccc2c(c1)ccc1ncccc12` was tested. Which outcome [2] did it give?
A: inactive

Q: What about the AC50 [3] of the same molecule?
A: 16.4 µM (active)

Q: What about the AC50 [4] of the same molecule?
A: 20 µM (active)

Q: What about the AC50 [5] of the same molecule?
A: 5.9 µM (active)

Q: What about the AC50 [6] of the same molecule?
A: 20 µM (active)

Q: What about the outcome [7] of the same molecule?
A: inactive

Q: What about the outcome [8] of the same molecule?
A: inactive

Q: With `Cc1cc(O)c(Cl)c(C)c1Cl` as the molecule, how does the outcome [1] read?
A: inactive

Q: `O=S(=O)(O)c1ccccc1C=Cc1ccc(-c2ccc(C=Cc3ccccc3S(=O)(=O)O)cc2)cc1` was tested. Which outcome [9] did it give?
A: inactive

Q: For `COC(=O)C1=C(C)NC(C)=C(C(=O)OCC(C)C)C1c1ccccc1[N+](=O)[O-]` (stereo not drawn), which outcome [9] is on record?
A: inactive

Q: Which outcome [1] does the source give for `CC1=Nc2ccc3ccccc3c2C1(C)C` here?
A: inactive

Q: And the outcome [9]?
A: inactive

Q: `CCOC(=O)NNc1nncc2ccccc12` was tested. Which outcome [9] did it give?
A: inactive

Q: With `Nc1ncn([C@@H]2O[C@H](CO)[C@@H](O)[C@H]2O)c(=O)n1` as the molecule, how does the outcome [9] read?
A: inactive

Q: Which results are given for `NNC(=O)c1cccc(C(=O)NN)c1`?
A: outcome [1]: inactive; outcome [9]: inactive

Q: `OC1OCCOC1O` (stereo not drawn) was tested. Which outcome [9] did it give?
A: inactive

Q: With `S=C(NC1CCCCC1)NC1CCCCC1` as the molecule, how does the outcome [9] read?
A: inactive

Q: And the outcome [3]?
A: inactive

Q: What about the outcome [4] of the same molecule?
A: inactive

Q: What about the outcome [5] of the same molecule?
A: inactive

Q: What about the outcome [6] of the same molecule?
A: inactive

Q: What about the outcome [7] of the same molecule?
A: inactive

Q: What about the outcome [8] of the same molecule?
A: inactive

Q: `CO[Si](OC)(OC)c1ccccc1` was tested. Which outcome [9] did it give?
A: inactive

Q: What about the outcome [3] of the same molecule?
A: inactive

Q: And the outcome [4]?
A: inactive

Q: And the outcome [5]?
A: inactive

Q: What about the outcome [6] of the same molecule?
A: inactive

Q: And the outcome [7]?
A: inactive

Q: And the outcome [8]?
A: inactive

Reference: PubChem BioAssay (EPA / NIEHS)
